According to paper PMC7826789 (International Journal of Molecular Sciences, 2021):

System: RAF1

**Q.** How did the Kinases covered turn out when CCCS(=O)(=O)Nc1ccc(F)c(-n2cc(-c3cncc(OC)c3)nn2)c1F [BI00865461] was run?
**A.** RAF1

**Q.** How did the Kinases covered turn out when O=C1Nc2ccc(C(=O)c3ccco3)cc2C1=Cc1cc(Cl)c(O)c(Cl)c1 [GW406108X] was run?
**A.** RAF1

**Q.** With CN(C)CCOc1ccc(-c2nc(-c3ccc4c(c3)CC/C4=N\O)c(-c3ccncc3)[nH]2)cc1 [SB-590885] as the compound, how does the Kinases covered read?
**A.** RAF1

System: RET

**Q.** COc1cc2ncnc(Nc3cccc(Cl)c3F)c2cc1O[C@H]1CC[C@H]([C@@H]2NCCNC2=O)CC1 [BI00133844] was tested. Which Kinases covered did it give?
**A.** RET

**Q.** How did the Kinases covered turn out when COc1cc2c(cc1OC)C(=C(Nc1ccccc1)c1cccc(CN)c1)C(=O)N2 [BIBF0846CL] was run?
**A.** RET

**Q.** Cl.O=C(Nc1ccc(Oc2ccc3[nH]c(NC(=O)c4ccccc4)nc3c2)cc1)Nc1cc(C(F)(F)F)ccc1F [GW709042A] was tested. Which Kinases covered did it give?
**A.** RET

System: RIPK1

**Q.** Which Kinases covered does the source give for Cn1cc(-c2ccc3c(c2)CCN3C(=O)Cc2cccc(C(F)(F)F)c2)c2c(N)ncnc21 [GSK2606414] here?
**A.** RIPK1

**Q.** With Cc1cccc(CC(=O)N2CCc3c2ccc(-c2cn(C)c4ncnc(N)c24)c3F)n1 [GSK2656157] as the compound, how does the Kinases covered read?
**A.** RIPK1

**Q.** How did the Kinases covered turn out when CN1C(=O)[C@@H](NC(=O)c2cc(Cc3ccccc3)on2)COc2ccccc21 [GSK481] was run?
**A.** RIPK1

System: RIPK2

**Q.** Which Kinases covered does the source give for COc1cc(-c2cncc(-c3cnn(C4CCNCC4)c3)c2)cc(OC)c1OC [K05908] here?
**A.** RIPK2

**Q.** For CC(C)(C)S(=O)(=O)c1ccc2nccc(Nc3n[nH]c4ccc(F)cc34)c2c1 [GSK583], which Kinases covered is on record?
**A.** RIPK2

**Q.** Which Kinases covered does the source give for CN(C)CCOc1ccc(-c2nc(-c3ccc4c(c3)CC/C4=N\O)c(-c3ccncc3)[nH]2)cc1 [SB-590885] here?
**A.** RIPK2

System: RIPK3

**Q.** How did the Kinases covered turn out when CC(C)S(=O)(=O)c1ccc2nccc(Nc3ccc4scnc4c3)c2c1 [GSK872] was run?
**A.** RIPK3

**Q.** How did the Kinases covered turn out when Cc1cc(-c2cnc(N)c3c(-c4ccc5scnc5c4)csc23)n(C)n1 [GSK843] was run?
**A.** RIPK3

**Q.** With CNC(=O)c1ccc2c(c1)ncn2-c1ccc(CC(=O)OC(C)(C)C)cc1 [GSK840] as the compound, how does the Kinases covered read?
**A.** RIPK3

System: RPS6KA6

**Q.** With C[C@@H]1CCNC(=O)c2cc3ccc(C(=O)Nc4nc5ccccc5n4CCCN(C)C)cc3n21 [BI00645435] as the compound, how does the Kinases covered read?
**A.** RPS6KA6

**Q.** How did the Kinases covered turn out when Fc1ccc(-c2nn3ccccc3c2-c2ccncc2)cc1 [GW434756X] was run?
**A.** RPS6KA6

**Q.** Nc1nc(-c2ccccc2F)c(-c2ccnc3ccccc23)s1 [GW560459] was tested. Which Kinases covered did it give?
**A.** RPS6KA6

**Q.** For Nc1nc(-c2cccc(Cl)c2)c(-c2ccc3ncccc3n2)s1 [GW780159X], which Kinases covered is on record?
**A.** RPS6KA6
